Laboratory results published in PubChem BioAssay (NCATS).
Unmarked numbers belong to inactive results. Results filed as inconclusive are left out. Where a call stands in place of a potency, no number is given. Active and inactive are the calls of the source. Unless noted, calls follow the shape of the dose curve; as a rule, active = well fitted curve in the direction sought with a large enough effect; inconclusive = small, poorly fitted or top-dose-only effect, or another doubt; inactive = no such curve, though single readings can be large; an effect the other way counts as inactive or inconclusive.

Experiments:
[1] = biological target: Cytochrome P450 1A2 (Homo sapiens) (UniProt P05177); test: p450-cyp1a2 (AID 410; calls by dose curve; also: potency is read from the fitted curve at half-maximal effect)
How it was run: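 Inhibition was calculated relative to 57 uM furafylline (full inhibition). The reaction used human CYP1A2 at 20nM with Luciferin-ME at its Km, 100uM, driven by an NADPH-regenerating system for 60 min at room temperature.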

[2] = biological target: Glucocorticoid receptor (Homo sapiens) (UniProt P04150); test: GR-EFC Redistribution (AID 451; calls by dose curve; also: potency is read from the fitted curve at half-maximal effect); conditions: CHO-K1 GR-EFC translocation, beta-gal luminescence, 2 h
How it was run: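 CHO-K1 cells stably expressing nuclear-localized β-gal enzyme acceptor and GR fused C-terminally to the enzyme donor fragment; ligand-driven nuclear translocation restores β-gal by complementation. Compounds titrated up to 46 uM final, 2 h at 37 °C; luminescence read.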

[3] = biological target: 3',5'-cyclic-AMP phosphodiesterase 4B (Homo sapiens) (UniProt Q07343); test: qHTS Assay for Inhibitors of PDE-IV (AID 607; active = well fitted activation curve with a large enough effect in the main read-out, with a control signal flat, not every such curve was filed as active)
How it was run: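 ACTOne HEK293 cells carry a modified cAMP-gated CNG channel and express endogenous PDE4; plated 1000 cells/well, compounds up to 22.9 uM final. Membrane-potential dye fluorescence (ex 535/em 590) was read; parental cells received 10 uM forskolin + 100 uM RO 20-1724.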

[4] = biological target: Cytochrome P450 2C9 (Homo sapiens) (UniProt P11712); test: qHTS Assay for Inhibitors and Substrates of Cytochrome P450 2C9 (AID 883); also: nearly all actives have a fitted effect of over 60% in size; also: potency is read from the fitted curve at half-maximal effect
How it was run: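 Human CYP2C9 (10nM) hydroxylated Luciferin-H (100uM, at its KM) to luciferin in 25mM KPO4. Compound was preincubated 10 min at 37C, then NADPH regeneration started a 60 min reaction at 37C. Luminescence was read after detection reagent, normalized to 57uM sulphaphenazole.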

[5] = biological target: Cytochrome P450 2D6 (Homo sapiens) (UniProt P10635); test: qHTS Assay for Inhibitors and Substrates of Cytochrome P450 2D6 (AID 891); also: nearly all actives have a fitted effect of over 60% in size; also: potency is read from the fitted curve at half-maximal effect
How it was run: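 Human CYP2D6 (5 nM) with 30 uM Luciferin-ME EGE (at Km) in 100 mM KPO4, compound preincubated 10 min, then NADPH regeneration system for 60 min at room temperature. Luciferin read by luminescence; normalized to 1.43 uM quinidine.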

[6] = biological target: Cytochrome P450 2C19 (Homo sapiens) (UniProt P33261); test: qHTS Assay for Inhibitors and Substrates of Cytochrome P450 2C19 (AID 899); also: nearly all actives have a fitted effect of over 60% in size; also: potency is read from the fitted curve at half-maximal effect
How it was run: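 Human CYP2C19 (5nM) with Luciferin-H EGE at 10uM (its KM) in 50mM KPO4 was preincubated with compound for 10 min at 37C. NADPH regeneration started a 60 min 37C reaction. Luciferin was read by luminescence, normalized to 57uM ketoconazole.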

[7] = biological target: Mitogen-activated protein kinase 10 (Mus musculus) (UniProt Q61831); test: JNK3 AlphaScreen Assay (AID 530; active = well fitted curve in either direction with a large enough effect, not every such curve was filed as active;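 also: kinase came from lysate of stimulated human HepG2 cells; signal reports phosphorylation of biotinylated GST-cJun 1-79 at Ser73 with 10 µM ATP; series mostly up to about 57 µM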)
How it was run: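 JNK3 came from HepG2 lysates pre-activated with IL-1beta and TNF-alpha and phosphorylated biotinylated GST-cJun (1-79) at 10 uM ATP, pH 7.6, room temperature. Compounds were titrated. AlphaScreen signal used anti-phospho-cJun (Ser73) antibody.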

[8] = biological target: Cytochrome P450 3A4 (Homo sapiens) (UniProt P08684); test: qHTS Assay for Inhibitors and Substrates of Cytochrome P450 3A4 (AID 884); also: potency is read from the fitted curve at half-maximal effect; nearly all actives have a fitted effect of over 50% in size
How it was run: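 20 nM human CYP3A4 with 25 uM Luciferin-PPXE (at KM) in 200 mM KPO4, preincubated 10 min with compound; NADPH regeneration started a 60 min RT reaction. Luciferin detected by luminescence, normalized to 57 uM ketoconazole as full inhibition.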

[9] = biological target: Cytochrome P450 3A4 (Homo sapiens) (UniProt P08684); test: qHTS Assay for Activators of Cytochrome P450 3A4 (AID 885); also: nearly all actives have a fitted effect of over 65% in size
How it was run: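 20nM CYP3A4 + 25uM Luciferin-PPXE (=KM), 200mM KPO4; cpd 10 min RT; NADPH regen, 60 min RT; stop w/ detection buffer, 20 min; luminescence. Normalized to 57 uM ketoconazole.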

Sequence of 3',5'-cyclic-AMP phosphodiesterase 4B (Homo sapiens) (Q07343 whole entry, looked up): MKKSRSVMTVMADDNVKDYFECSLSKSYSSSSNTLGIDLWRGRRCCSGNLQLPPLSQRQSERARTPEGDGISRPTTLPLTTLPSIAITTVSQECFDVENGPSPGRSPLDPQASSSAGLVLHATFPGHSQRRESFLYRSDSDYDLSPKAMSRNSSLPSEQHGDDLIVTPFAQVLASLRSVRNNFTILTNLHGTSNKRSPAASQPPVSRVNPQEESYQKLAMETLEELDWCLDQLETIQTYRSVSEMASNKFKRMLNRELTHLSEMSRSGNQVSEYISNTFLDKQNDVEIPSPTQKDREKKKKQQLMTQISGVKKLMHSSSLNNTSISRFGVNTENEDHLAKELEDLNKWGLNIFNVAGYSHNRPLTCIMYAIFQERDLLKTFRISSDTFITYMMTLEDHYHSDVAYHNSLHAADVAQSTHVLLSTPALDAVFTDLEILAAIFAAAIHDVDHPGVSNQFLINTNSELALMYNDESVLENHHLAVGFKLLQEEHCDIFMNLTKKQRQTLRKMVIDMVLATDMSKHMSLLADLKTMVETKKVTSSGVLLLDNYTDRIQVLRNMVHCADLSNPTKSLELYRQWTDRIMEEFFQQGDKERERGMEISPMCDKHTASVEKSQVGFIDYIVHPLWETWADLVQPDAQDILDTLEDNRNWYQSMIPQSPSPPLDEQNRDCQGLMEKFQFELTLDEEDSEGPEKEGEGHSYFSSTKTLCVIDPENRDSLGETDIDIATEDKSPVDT
Sequence of Cytochrome P450 2D6 (Homo sapiens) (P10635 whole entry, looked up): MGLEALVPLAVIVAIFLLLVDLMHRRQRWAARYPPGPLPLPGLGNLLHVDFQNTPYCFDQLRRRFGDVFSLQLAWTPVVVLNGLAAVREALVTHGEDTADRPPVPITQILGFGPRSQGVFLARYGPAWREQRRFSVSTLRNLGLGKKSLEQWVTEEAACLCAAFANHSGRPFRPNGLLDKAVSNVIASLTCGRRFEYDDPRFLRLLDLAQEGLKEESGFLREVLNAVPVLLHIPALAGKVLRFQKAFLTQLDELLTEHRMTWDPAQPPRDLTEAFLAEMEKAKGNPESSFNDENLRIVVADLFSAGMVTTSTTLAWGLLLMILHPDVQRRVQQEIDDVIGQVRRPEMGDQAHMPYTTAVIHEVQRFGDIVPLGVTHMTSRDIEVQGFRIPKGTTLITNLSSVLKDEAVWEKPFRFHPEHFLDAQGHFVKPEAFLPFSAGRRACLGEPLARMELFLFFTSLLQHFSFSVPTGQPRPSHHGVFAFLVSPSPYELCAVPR
Sequence of Cytochrome P450 2C19 (Homo sapiens) (P33261 whole entry, looked up): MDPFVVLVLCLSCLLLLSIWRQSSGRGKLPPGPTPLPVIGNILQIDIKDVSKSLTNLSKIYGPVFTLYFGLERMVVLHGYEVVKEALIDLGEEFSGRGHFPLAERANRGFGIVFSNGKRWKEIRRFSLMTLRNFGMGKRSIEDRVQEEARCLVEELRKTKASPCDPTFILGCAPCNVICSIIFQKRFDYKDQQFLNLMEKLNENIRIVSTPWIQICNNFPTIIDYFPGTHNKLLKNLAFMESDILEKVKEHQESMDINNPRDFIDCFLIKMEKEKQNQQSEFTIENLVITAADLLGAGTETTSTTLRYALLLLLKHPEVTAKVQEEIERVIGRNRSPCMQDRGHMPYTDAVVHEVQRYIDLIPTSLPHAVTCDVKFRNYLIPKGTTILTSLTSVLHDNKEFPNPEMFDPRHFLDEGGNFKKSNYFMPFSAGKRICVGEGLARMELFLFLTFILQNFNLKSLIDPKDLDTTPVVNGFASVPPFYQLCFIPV
Sequence of Cytochrome P450 2C9 (Homo sapiens) (P11712 whole entry, looked up): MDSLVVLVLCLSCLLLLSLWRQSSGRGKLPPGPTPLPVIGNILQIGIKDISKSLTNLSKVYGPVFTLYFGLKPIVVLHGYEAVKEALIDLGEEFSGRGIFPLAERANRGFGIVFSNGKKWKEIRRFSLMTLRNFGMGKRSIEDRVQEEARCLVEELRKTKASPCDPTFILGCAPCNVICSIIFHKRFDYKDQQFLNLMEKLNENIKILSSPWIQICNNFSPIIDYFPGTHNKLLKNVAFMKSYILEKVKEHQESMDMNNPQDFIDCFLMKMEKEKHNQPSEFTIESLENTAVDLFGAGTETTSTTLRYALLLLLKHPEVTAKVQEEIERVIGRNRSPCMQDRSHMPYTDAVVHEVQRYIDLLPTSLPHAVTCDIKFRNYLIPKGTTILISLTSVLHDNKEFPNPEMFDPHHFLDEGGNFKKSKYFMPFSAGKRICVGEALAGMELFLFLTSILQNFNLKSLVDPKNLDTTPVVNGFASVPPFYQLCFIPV
Sequence of Cytochrome P450 1A2 (Homo sapiens) (P05177 whole entry, looked up): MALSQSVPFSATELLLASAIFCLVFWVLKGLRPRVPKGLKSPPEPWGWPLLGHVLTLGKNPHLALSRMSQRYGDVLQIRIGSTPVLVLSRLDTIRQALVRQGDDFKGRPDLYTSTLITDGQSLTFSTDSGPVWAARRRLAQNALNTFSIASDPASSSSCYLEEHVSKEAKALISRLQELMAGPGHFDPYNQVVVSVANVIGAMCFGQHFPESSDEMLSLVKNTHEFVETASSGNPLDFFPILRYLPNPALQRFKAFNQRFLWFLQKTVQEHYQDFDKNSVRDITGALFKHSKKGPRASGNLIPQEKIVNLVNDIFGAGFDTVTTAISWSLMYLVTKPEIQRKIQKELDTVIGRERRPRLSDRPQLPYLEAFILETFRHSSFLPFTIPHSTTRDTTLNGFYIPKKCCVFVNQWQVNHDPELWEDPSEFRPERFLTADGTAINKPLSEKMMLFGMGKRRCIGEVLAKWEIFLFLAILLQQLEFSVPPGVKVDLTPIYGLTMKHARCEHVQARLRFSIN
Sequence of Cytochrome P450 3A4 (Homo sapiens) (P08684 whole entry, looked up): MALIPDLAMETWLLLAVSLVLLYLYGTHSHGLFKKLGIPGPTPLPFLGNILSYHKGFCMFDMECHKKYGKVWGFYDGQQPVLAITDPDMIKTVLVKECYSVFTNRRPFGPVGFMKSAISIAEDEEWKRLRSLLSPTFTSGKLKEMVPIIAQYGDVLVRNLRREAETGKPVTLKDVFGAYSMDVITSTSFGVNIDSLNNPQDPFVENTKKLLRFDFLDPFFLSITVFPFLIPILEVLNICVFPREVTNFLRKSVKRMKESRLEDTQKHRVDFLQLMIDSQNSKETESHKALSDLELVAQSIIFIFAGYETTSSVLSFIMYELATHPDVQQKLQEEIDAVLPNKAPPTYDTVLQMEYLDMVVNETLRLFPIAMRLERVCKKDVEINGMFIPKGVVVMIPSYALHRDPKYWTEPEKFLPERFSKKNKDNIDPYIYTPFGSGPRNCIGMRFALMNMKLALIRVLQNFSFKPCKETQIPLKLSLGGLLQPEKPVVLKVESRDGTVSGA
Sequence of Glucocorticoid receptor (Homo sapiens) (P04150 whole entry, looked up, the tested form may be a part): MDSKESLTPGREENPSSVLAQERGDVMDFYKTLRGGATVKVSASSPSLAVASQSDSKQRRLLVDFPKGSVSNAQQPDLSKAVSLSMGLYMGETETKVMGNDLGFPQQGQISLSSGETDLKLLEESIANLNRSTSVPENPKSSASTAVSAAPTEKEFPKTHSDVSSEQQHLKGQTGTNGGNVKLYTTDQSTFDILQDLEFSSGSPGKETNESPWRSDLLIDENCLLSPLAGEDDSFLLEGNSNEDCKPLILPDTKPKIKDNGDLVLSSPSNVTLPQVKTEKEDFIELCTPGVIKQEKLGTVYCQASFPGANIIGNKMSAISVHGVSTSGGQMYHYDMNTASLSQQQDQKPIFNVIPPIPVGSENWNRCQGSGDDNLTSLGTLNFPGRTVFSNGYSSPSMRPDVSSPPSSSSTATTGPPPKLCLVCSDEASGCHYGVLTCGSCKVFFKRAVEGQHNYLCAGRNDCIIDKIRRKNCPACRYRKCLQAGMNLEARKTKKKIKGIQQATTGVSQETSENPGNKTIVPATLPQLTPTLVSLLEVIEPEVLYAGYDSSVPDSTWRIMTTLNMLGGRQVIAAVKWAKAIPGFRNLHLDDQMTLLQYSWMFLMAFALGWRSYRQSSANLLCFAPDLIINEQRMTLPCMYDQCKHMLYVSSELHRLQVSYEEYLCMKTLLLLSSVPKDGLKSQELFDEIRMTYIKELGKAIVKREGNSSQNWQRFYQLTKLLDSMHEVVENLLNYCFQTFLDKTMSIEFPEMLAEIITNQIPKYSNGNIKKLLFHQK

CC(C)C[C@@H](CC(=O)N[C@H](CC(=O)N[C@@H]1CCCC[C@H]1C(=O)N[C@H](CC(=O)N[C@@H](CCC(=O)O)CC(=O)O)Cc1c[nH]c2ccccc12)C(C)C)NC(=O)[C@@H]1CNCC[C@H]1N
Potency [1]: inactive
Potency [2]: > 46 µM
Potency [3]: inactive
Potency [4]: inactive
Potency [5]: inactive
Potency [6]: inactive

CC(C)C[C@@H](CC(=O)N[C@H](CC(=O)N[C@@H]1CCCC[C@H]1C(=O)N[C@H](CC(=O)N[C@@H](CCC(=O)O)CC(=O)O)CC(C)C)C(C)C)NC(=O)[C@@H]1CCCC[C@H]1N
Potency [1]: inactive
Potency [2]: > 46 µM
Potency [7]: inactive
Potency [3]: inactive
Potency [5]: inactive
Potency [6]: inactive

CC1(C)S[C@@H]2[C@@H](NC(=O)[C@@H](N)c3ccccc3)C(=O)N2[C@H]1C(=O)O
Potency [1]: inactive
Potency [7]: inactive
Potency [3]: inactive

COC(=O)[C@@]1(Cc2ccccc2)[C@H]2c3cc(C(=O)N4CCCC4)n(Cc4ccc(OC)c(OC)c4)c3C[C@H]2CN1C(=O)c1ccccc1
Potency [1]: inactive
Potency [7]: inactive
Potency [3]: inactive
Potency [4]: 1.26 µM (active)
Potency [8]: 1.26 µM (active)
Potency [9]: inactive

C[C@@H](C(=O)Nc1ccc2ccccc2c1)[C@H]1C[C@]1(C)[C@H](NC(=O)c1cnccn1)c1ccccc1
Potency [1]: 25.1 µM (active)
Potency [7]: inactive
Potency [3]: inactive
Potency [4]: 5.01 µM (active)
Potency [8]: 0.631 µM (active)
Potency [9]: inactive

C[C@@]1(C(NC(=O)c2ccccc2)c2ccc(-c3ccccc3)cc2)C[C@H]1C1CCCCC1 (stereo not given in full)
Potency [1]: inactive
Potency [7]: inactive
Potency [3]: inactive

COC(=O)[C@@]1(Cc2ccc(F)cc2)[C@H]2c3cc(C(=O)N(C)C)n(Cc4cc(F)c(F)c(F)c4)c3C[C@H]2CN1C(=O)c1ccccc1
Potency [1]: inactive
Potency [7]: inactive
Potency [3]: inactive

COC(=O)[C@@]1(Cc2ccc(F)cc2)[C@H]2c3cc(C(=O)N4CCCC4)n(CCO)c3C[C@H]2CN1C(=O)c1ccccc1
Potency [1]: 25.1 µM (active)
Potency [7]: inactive
Potency [3]: inactive

C[C@@]1(C(NC(=O)Cc2ccc(C(F)(F)F)cc2)c2ccc(-c3ccccc3)cc2)C[C@H]1C1CCCCC1 (stereo not given in full)
Potency [1]: inactive
Potency [7]: inactive
Potency [3]: inactive

C[C@@H](C(=O)NCCc1c[nH]c2ccccc12)[C@H]1C[C@]1(C)[C@H](NC(=O)OCc1ccccc1)c1ccccc1
Potency [1]: 15.8 µM (active)
Potency [7]: inactive
Potency [3]: inactive
Potency [4]: 0.631 µM (active)
Potency [8]: 1.58 µM (active)
Potency [9]: inactive
Potency [5]: 2 µM (active)
Potency [6]: 2.51 µM (active)

COC(=O)[C@@]1(Cc2ccc(F)cc2)[C@H]2c3cc(C(=O)N4CCCC4)n(Cc4cccc5ccccc45)c3C[C@H]2CN1C(=O)c1ccccc1
Potency [1]: 15.8 µM (active)
Potency [7]: inactive
Potency [3]: inactive
Potency [4]: 1.58 µM (active)
Potency [8]: 2 µM (active)
Potency [9]: inactive

COC(=O)[C@@]1(Cc2ccc(F)cc2)[C@H]2c3cc(C(=O)N4CCCC4)n(CCN4CNCC4=O)c3C[C@H]2CN1C(=O)c1ccccc1
Potency [1]: 15.8 µM (active)
Potency [7]: inactive
Potency [3]: inactive
Potency [4]: 7.94 µM (active)
Potency [8]: 2 µM (active)
Potency [9]: inactive

COC(=O)[C@@]1(Cc2ccc(F)cc2)[C@H]2c3cc(C(=O)N4CCCC4)n(Cc4ccc(OC(F)(F)F)cc4)c3C[C@H]2CN1C(=O)c1ccccc1
Potency [1]: inactive
Potency [7]: inactive
Potency [3]: inactive
Potency [4]: 6.31 µM (active)
Potency [8]: 2.51 µM (active)
Potency [9]: inactive

COC(=O)[C@@]1(Cc2ccccc2)[C@H]2c3cc(C(=O)N(C)C)n(CCN4CNCC4=O)c3C[C@H]2CN1C(=O)c1ccccc1
Potency [1]: 5.01 µM (active)
Potency [7]: inactive
Potency [3]: inactive

CCCC[C@@H]1C[C@H]1C(NC(=O)c1ccc(-c2ccccc2)cc1)c1ccc(-c2ccccc2)cc1 (stereo not given in full)
Potency [1]: inactive
Potency [7]: inactive
Potency [3]: inactive

COC(=O)[C@@]1(Cc2ccc(F)cc2)[C@H]2c3cc(C(=O)N4CCCC4)n(CCF)c3C[C@H]2CN1C(=O)c1ccccc1
Potency [1]: 15.8 µM (active)
Potency [7]: inactive
Potency [3]: inactive

COC(=O)[C@@]1(Cc2ccc(F)cc2)[C@H]2c3cc(C(=O)N4CCCC4)n(CCCNc4ncc(C(F)(F)F)cc4Cl)c3C[C@H]2CN1C(=O)c1ccccc1
Potency [1]: inactive
Potency [7]: inactive
Potency [3]: inactive
Potency [4]: 3.16 µM (active)
Potency [8]: 2.51 µM (active)
Potency [9]: inactive

CC(Cc1ccccc1)C(=O)NCc1ccccn1 (stereo not given)
Potency [1]: 15.8 µM (active)
Potency [7]: inactive
Potency [3]: inactive

O=C(Nc1ccc2ccccc2c1)[C@@H]1C[C@H]1[C@@H](NP(=O)(c1ccccc1)c1ccccc1)c1ccccc1
Potency [1]: 20 µM (active)
Potency [7]: inactive
Potency [3]: inactive

CCc1c2c(nc3cccc(OC)c13)OC(CC)C2 (stereo not given)
Potency [1]: 2 µM (active)
Potency [7]: inactive
Potency [3]: inactive

CC(C)C[C@@H](CC(=O)N[C@H](CC(=O)N[C@@H]1CCNC[C@H]1C(=O)N[C@H](CC(=O)N[C@@H](CCC(=O)O)CC(=O)O)CC(C)C)C(C)C)NC(=O)[C@@H]1CCCC[C@H]1N
Potency [1]: inactive
Potency [7]: inactive
Potency [3]: inactive

COC(=O)[C@@]1(Cc2ccc(OC)cc2)[C@H]2c3cc(C(=O)N4CCCC4)n(CCc4c[nH]c5ccc(OC)cc45)c3C[C@H]2CN1C(=O)c1ccccc1
Potency [1]: 10 µM (active)
Potency [7]: inactive
Potency [3]: inactive

COC(=O)[C@@]1(Cc2ccc(F)cc2)[C@H]2c3cc(C(=O)N(C)C)n(C)c3C[C@H]2CN1C(=O)c1ccccc1
Potency [1]: 31.6 µM (active)
Potency [7]: inactive

CCC#CCOCC(=O)Nc1ccccc1
Potency [1]: 25.1 µM (active)
Potency [7]: inactive
Potency [3]: inactive
